# Assay results taken from PubChem BioAssay (EPA / NIEHS).
# Inconclusive results are not listed. Active and inactive are the calls of the source. How the source made its calls: active means hit-call score of the fitted dose curve at least 0.9, where 1 is the maximum; inconclusive means response in the unintended direction; inactive means score below 0.9.
# What was measured:
# [1] = biological target: human Adrenergic, Beta 3 Receptor (Adrb3), ADRB3 (gene 155) (UniProt P13945); test: NVS_GPCR_hAdrb3: NovaScreen (NVS) G Protein-Coupled Receptor Assay for human Adrenergic, Beta 3 Receptor (Adrb3) (AID 2283262)
# Method in brief: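 Membranes from SK-N-MC cells pretreated with isoproterenol and 8-bromo-cAMP were used in a radioligand competitive displacement binding assay. Binding was read by filter-based scintillation counting 1 hour after dosing. Primary screening was in duplicate at 25 uM, with concentration series in follow-up.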
# [2] = biological target: human Histamine 1 Receptor (H1), HRH1 (gene 3269) (UniProt P35367); test: NVS_GPCR_hH1: NovaScreen (NVS) G Protein-Coupled Receptor Assay for human Histamine 1 Receptor (H1) (AID 2283268)
# Method in brief: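 Cell-free radioligand displacement at human H1 receptor, 1 h, filter scintillation counting; primary screen 25 uM in duplicate, hits in concentration series; loss of binding fitted vs DMSO.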
# [3] = biological target: human Dopamine Receptor D4.4 (DRD4.4), DRD4 (gene 1815) (UniProt P21917); test: NVS_GPCR_hDRD4.4: NovaScreen (NVS) G Protein-Coupled Receptor Assay for human Dopamine Receptor D4.4 (DRD4.4) (AID 2283264)
# Method in brief: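 Radioligand displacement on human DRD4.4 from CHO-derived membranes, 1 hour incubation, bound counts read by filtration and scintillation. Primary screen in duplicate at 25 uM; actives followed up in concentration series.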
# [4] = biological target: human Dopamine Receptor D2 (DRD2), DRD2 (gene 1813) (UniProt P14416); test: NVS_GPCR_hDRD2s: NovaScreen (NVS) G Protein-Coupled Receptor Assay for human Dopamine Receptor D2 (DRD2) (AID 2283266)
# Method in brief: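 Radioligand displacement used human DRD2 membranes extracted from CHO cells and was read by filter-based scintillation counting after 1.5 hours. Primary screening was in duplicate at 25 uM. Loss of signal versus DMSO was fitted, with concentration series in follow-up.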
# [5] = biological target: human Adrenergic, Beta 1 Receptor (Adrb1), ADRB1 (gene 153) (UniProt P08588); test: NVS_GPCR_hAdrb1: NovaScreen (NVS) G Protein-Coupled Receptor Assay for human Adrenergic, Beta 1 Receptor (Adrb1) (AID 2283258)
# Method in brief: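 Cell-free radioligand displacement on receptor from human neuroepithelioma cells; 2 h after dosing, filter-based scintillation counting. Primary screen in duplicate at 25 uM, actives retested in concentration series; loss of signal vs DMSO baseline.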
# [6] = biological target: human Adrenergic, Alpha 2c Receptor (Adra2C), ADRA2C (gene 152) (UniProt P18825); test: NVS_GPCR_hAdra2C: NovaScreen (NVS) G Protein-Coupled Receptor Assay for human Adrenergic, Alpha 2c Receptor (Adra2C) (AID 2283259)
# Method in brief: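 Radioligand binding on Sf9-expressed receptor membranes, 1 h after chemical dosing, filter-based scintillation read-out. Loss of binding fitted positively versus DMSO; primary duplicate screen at 25 uM, actives retested in concentration series.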
# [7] = biological target: Type-1 angiotensin II receptor (Homo sapiens) (UniProt P30556); test: NVS_GPCR_hAT1: NovaScreen (NVS) G Protein-Coupled Receptor Assay for human Angiotensin II receptor type 1 (AT1) (AID 2283263)
# Method in brief: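 Membranes from KAN-TS cells; radioligand competitive displacement, 3 h, filtration and scintillation counting. Single-point duplicate screen at 25 uM, then concentration-response up to 50 uM for hits; loss of signal fitted versus DMSO.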
# Chain of human Adrenergic, Alpha 2c Receptor (Adra2C), ADRA2C (gene 152) (P18825 whole entry, looked up): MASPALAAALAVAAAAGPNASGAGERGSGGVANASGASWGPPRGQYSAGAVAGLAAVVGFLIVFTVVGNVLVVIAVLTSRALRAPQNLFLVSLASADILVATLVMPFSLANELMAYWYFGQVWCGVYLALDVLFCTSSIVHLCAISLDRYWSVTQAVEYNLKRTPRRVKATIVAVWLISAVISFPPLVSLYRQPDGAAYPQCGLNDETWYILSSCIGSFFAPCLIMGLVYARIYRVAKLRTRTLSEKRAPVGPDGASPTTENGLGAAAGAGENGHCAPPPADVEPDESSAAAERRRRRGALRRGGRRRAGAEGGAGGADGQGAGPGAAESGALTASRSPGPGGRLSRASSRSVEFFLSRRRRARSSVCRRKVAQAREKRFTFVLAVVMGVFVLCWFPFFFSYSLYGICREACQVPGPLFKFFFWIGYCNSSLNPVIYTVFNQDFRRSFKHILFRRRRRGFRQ
# Chain of human Dopamine Receptor D2 (DRD2), DRD2 (gene 1813) (P14416 whole entry, looked up): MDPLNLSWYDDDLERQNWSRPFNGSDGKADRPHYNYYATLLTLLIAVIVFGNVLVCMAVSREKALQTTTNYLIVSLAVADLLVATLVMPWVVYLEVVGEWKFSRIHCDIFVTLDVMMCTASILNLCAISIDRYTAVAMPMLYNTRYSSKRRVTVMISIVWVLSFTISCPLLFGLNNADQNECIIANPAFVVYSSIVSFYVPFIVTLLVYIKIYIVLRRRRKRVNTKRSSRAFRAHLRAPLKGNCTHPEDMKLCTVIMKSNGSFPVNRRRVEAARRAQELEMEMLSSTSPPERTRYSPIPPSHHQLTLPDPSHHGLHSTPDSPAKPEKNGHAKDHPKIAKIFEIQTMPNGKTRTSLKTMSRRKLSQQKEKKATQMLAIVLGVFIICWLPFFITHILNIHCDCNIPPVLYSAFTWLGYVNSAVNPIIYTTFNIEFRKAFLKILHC
# Chain of human Histamine 1 Receptor (H1), HRH1 (gene 3269) (P35367 whole entry, looked up): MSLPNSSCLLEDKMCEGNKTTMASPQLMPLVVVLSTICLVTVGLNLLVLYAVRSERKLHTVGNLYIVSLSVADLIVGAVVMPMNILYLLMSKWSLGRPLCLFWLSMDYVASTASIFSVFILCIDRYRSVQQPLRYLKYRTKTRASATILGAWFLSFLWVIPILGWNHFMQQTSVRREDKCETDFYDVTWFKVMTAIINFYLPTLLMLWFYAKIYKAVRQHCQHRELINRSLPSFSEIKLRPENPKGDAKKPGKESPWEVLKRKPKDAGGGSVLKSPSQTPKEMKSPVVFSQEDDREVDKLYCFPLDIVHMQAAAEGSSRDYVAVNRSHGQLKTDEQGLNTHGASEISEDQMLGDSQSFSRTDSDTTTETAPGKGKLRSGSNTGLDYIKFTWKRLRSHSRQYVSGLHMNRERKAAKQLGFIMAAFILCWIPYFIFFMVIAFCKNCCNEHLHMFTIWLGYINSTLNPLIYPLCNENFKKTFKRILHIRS
# Chain of human Dopamine Receptor D4.4 (DRD4.4), DRD4 (gene 1815) (P21917 whole entry, looked up): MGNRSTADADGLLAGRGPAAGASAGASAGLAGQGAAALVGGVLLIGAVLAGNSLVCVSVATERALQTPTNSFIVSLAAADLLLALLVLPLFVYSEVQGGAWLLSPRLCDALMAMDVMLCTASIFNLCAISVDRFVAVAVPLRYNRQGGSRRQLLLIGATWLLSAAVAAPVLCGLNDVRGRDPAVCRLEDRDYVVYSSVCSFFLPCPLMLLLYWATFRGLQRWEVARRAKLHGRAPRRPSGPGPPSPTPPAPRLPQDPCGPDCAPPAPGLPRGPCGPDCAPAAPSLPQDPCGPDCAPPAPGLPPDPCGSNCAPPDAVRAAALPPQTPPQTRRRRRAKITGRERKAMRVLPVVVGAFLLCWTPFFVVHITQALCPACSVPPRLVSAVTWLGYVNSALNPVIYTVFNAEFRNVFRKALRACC
# Chain of Type-1 angiotensin II receptor (Homo sapiens) (P30556 whole entry, looked up): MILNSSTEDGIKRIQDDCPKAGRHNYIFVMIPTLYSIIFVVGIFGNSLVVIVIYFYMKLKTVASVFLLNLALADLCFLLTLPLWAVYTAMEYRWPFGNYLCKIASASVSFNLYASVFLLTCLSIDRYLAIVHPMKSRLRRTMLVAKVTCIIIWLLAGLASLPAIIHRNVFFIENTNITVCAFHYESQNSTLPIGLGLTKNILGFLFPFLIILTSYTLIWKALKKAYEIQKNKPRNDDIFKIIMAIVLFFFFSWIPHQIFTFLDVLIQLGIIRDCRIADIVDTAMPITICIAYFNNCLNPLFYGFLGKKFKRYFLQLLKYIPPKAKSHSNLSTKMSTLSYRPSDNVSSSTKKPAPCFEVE
# Chain of human Adrenergic, Beta 1 Receptor (Adrb1), ADRB1 (gene 153) (P08588 whole entry, looked up): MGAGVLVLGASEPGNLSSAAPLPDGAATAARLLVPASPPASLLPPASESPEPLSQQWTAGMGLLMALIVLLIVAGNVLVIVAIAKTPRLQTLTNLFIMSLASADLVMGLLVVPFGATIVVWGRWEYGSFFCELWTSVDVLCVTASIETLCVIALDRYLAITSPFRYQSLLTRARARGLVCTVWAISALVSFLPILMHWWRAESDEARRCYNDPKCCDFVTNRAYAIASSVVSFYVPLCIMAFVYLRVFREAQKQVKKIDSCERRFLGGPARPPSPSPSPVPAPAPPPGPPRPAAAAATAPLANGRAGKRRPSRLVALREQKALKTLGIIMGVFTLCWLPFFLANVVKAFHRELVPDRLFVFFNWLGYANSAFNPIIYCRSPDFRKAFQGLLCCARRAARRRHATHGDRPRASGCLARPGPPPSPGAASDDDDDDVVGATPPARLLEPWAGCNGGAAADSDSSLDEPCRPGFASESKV
# Chain of human Adrenergic, Beta 3 Receptor (Adrb3), ADRB3 (gene 155) (P13945 whole entry, looked up): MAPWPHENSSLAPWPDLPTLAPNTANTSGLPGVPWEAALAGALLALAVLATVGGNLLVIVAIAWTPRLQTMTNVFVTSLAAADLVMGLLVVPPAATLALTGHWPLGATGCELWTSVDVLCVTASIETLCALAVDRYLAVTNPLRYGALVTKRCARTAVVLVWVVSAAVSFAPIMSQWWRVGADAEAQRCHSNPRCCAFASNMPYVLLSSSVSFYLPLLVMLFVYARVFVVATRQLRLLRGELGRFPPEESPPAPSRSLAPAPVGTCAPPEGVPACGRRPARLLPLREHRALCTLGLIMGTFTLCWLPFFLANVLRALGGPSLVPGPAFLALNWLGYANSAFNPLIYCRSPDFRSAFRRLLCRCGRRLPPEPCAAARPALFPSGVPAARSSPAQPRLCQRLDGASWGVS
structure (smiles),measurement,setting,value
CCCCCCCCN(C)C,outcome,[1],inactive
same,outcome,[2],inactive
O=S(=O)(O)c1ccc(N=Nc2c(O)ccc3cc(S(=O)(=O)O)ccc23)cc1,AC50,[3],32 µM (active)
same,AC50,[4],8.72 µM (active)
c1ccc2cc3ccccc3cc2c1,outcome,[2],inactive
C=CCc1cc(S(=O)(=O)c2ccc(O)c(CC=C)c2)ccc1O,AC50,[5],20.1 µM (active)
same,AC50,[6],8.06 µM (active)
same,AC50,[7],17.1 µM (active)
same,AC50,[3],25 µM (active)
same,AC50,[4],33.1 µM (active)
CCCCCCCCCC,outcome,[5],inactive
same,outcome,[6],inactive
same,outcome,[4],inactive
Cc1ncc([C@@H](CCCCCCc2ccc3c(n2)NCCC3)CC(=O)O)cn1,AC50,[6],16.2 µM (active)
CCc1ccc(O)c(C(C)(C)C)c1,outcome,[4],inactive
Cc1nccn1-c1ccc(Sc2cccc(C3(C(N)=O)CCOCC3)c2)cc1,outcome,[7],inactive
